Most compounds without a hit are left out; they make up all but 31% or so of the library.
CYP2C19 activ: increases human CYP2C19 enzyme activity; recombinant CYP2C19, luciferin-H EGE luminescence; active compounds read high; 0 = fully inhibited enzyme, 1 = untreated enzyme; activation factor at 5 µM; 96,000 tested, under 10 active; AID 1025;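 active means activation factor of at least 2 at 5 µM in the primary screen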;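 further: 0 = wells with 2.5 mM tranylcypromine and 1 = vehicle-only wells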
CYP2C19 inhib: blocks human cytochrome P450 2C19. AID 778. hit rate 21% among 96,000. CYP2C19 Supersomes, luciferin-H EGE luminescence, 30 min. inhibition, % at 5 µM;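 active means CYP2C19 inhibition above a set limit at 5 µM in the primary screen, cut at about 50% in these data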;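 further: plate controls were negative control wells for no effect and 2.5 mM tranylcypromine positive control for full effect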
CYP2C9 act: CYP2C9 (human) activation; recombinant CYP2C9, luciferin-H conversion, luminescence; active compounds read high; factor 1 = untreated enzyme, 0 = blocked; hit rate 1.4% among 96,000; AID 1024; activation factor at 5 µM;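 active means activation factor of 2 or more for CYP2C9 at a 5 µM dose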;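 further: 0 = sulfaphenazole-blocked wells and 1 = vehicle-only wells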
Target sequence (P11712 whole entry, looked up): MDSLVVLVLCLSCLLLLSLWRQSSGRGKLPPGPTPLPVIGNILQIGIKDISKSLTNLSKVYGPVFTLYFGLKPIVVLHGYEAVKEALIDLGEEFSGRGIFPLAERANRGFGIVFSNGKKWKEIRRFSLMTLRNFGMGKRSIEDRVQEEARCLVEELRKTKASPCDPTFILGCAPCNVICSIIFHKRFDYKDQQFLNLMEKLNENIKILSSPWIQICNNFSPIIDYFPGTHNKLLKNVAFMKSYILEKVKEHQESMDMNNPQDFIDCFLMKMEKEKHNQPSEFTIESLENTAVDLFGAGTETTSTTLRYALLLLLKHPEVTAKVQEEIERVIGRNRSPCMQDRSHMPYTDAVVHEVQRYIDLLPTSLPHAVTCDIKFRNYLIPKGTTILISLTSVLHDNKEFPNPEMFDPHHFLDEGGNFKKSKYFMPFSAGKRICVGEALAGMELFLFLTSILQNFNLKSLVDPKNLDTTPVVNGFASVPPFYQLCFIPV
CYP2C9 inhib: inhibitors of human CYP2C9; P11712; CYP2C9 Supersomes, luciferin-H conversion, luminescence; inhibition, % at 5 µM; hit rate 20% among 96,000; AID 777;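 active means blocking of liver enzyme CYP2C9 beyond about 50% at 5 µM, limit read from the data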
PLAP act: human PLAP activation; hit rate 1.2% among 96,000; P05187; purified PLAP enzyme, luminescent substrate read-out; active compounds read high; activation fold at 20 µM; AID 696; in the data active means activation fold above about 2
* marks the source's active call; other numbers are inactive results.

SMILES	CYP2C19 activ	CYP2C19 inhib	CYP2C9 act	CYP2C9 inhib	PLAP act
Clc1cccc(Cl)c1COc1ccccn1	0.5	52*	0.6	37	0.9
CCCOP(=O)(c1ccc(N(C)C)cc1)C(O)c1ccncc1 (stereo not drawn)	0.5	46	0.6	37	1.5
COc1ccc(NC(C)=O)c2nc(C)c(C)nc12	1	-2	0.8	22	1
CC(C(=O)NC1CCCC1)N(Cc1ccco1)C(=O)c1snc(C(=O)NC2CCCC2)c1N (stereo not drawn)	0.8	23	0.6	44	1.6
O=C(C1CC1)N1CCc2cc(Br)cc(S(=O)(=O)N3CCCCCC3)c21	0.1	90*	0.8	21	1.5
COc1ccc(C(=O)NN)cc1COc1ccc(Br)cc1	0	96*	0.5	50*	1.1
Cc1ccc(-n2ncc(N(C)C)c(Cl)c2=O)cc1	0.9	15	1.1	-5	0.8
O=C(Nn1c(-c2ccc(F)cc2)nc2ccccc2c1=O)C1CCCCC1	0.5	45	0.4	64*	1.4
Cc1ccc(NC(=O)Cn2cccc2)cc1Cl	0.5	52*	1	4	1.4
Cc1ccc(-n2ncc(C#N)c2/N=C/N(C)C)cc1	0.8	19	1.2	-19	1
CCc1ccc(NC(=O)CCNS(=O)(=O)c2cccc3nonc23)cc1	0.7	27	0.4	55*	1.1
Cc1cc(C)cc(OCC(=O)Nc2ccccc2C(=O)NCc2ccco2)c1	0.1	91*	0.2	80*	0.8
N#C/C(=C\c1cn(CCOc2ccccc2)c2ccccc12)C(=O)NCc1ccco1	0.9	11	0.6	44	0.8
CCOC(=O)c1c(N)sc2c(O)c(Br)ccc12	0.7	30	0.3	73*	1
Cc1cc(C(=O)N(C)CC(=O)Nc2ccccc2C(F)(F)F)c(C)o1	0.6	37	1	-2	1.1
Cc1ccccc1NS(=O)(=O)c1cc(C(=O)Nc2cccc(N(C)S(C)(=O)=O)c2)ccc1C	0.6	38	0.2	78*	1.2
N#CCC(=O)N1CCCCCC1	0.7	30	0.7	26	1
CCOC(=O)c1c(-c2ccc(C)o2)csc1NC(=O)CN1CCN(CC)CC1	1	0	0.9	7	1.4
CC(=O)N1CCC(Nc2ccc(C)cc2)CC1	0.9	6	0.5	54*	1
Cn1c2ccccc2c(=O)c2c(=O)n(C3CCCCC3)c(-c3cccs3)nc21	0.7	31	0	95*	0.8
CCOc1ccc(NC(=O)CCNS(=O)(=O)c2ccc(Br)s2)cc1	0.9	7	1.4	-41	0.8
O=C(Nc1ccc2c(c1)OCO2)c1ccc(Br)s1	0.5	54*	0.6	35	1
COCCNC(=O)C1CC(=O)N(CCc2ccccc2)C1 (stereo not drawn)	0.8	22	1.1	-13	1
CN(CC(=O)N1CCN(c2ccccc2)CC1)S(=O)(=O)c1cnc[nH]1	0.1	92*	0	100*	1.2
CCOc1cc(CNCCCN2CCOCC2)ccc1OCC(=O)Nc1cccc2ccccc12	1	2	0.9	6	1.5
SMILES	CYP2C19 activ	CYP2C19 inhib	CYP2C9 act	CYP2C9 inhib	PLAP act
CN1CCN(c2nc(-c3ccccc3)cc(C(F)(F)F)n2)CC1	0.5	50*	1.1	-10	1.1
Cn1nnnc1SCC(=O)Nc1ccccc1N1CCOCC1	0.8	24	0.9	9	1
CCOc1ccc(N(CC(=O)OC)S(=O)(=O)c2ccc3c(c2)n(C)c(=O)c(=O)n3C)cc1	0.9	11	0.4	56*	1.4
C=CCc1cc(C)ccc1OCCn1ccnc1	0	96*	0.1	95*	0.9
O=C(CSc1nnnn1Cc1ccccc1)Nc1ccc2c(c1)OCO2	0.7	32	0.6	39	0.9
O=C(O)c1ccc(-c2ccco2)n1Cc1ccccc1	0.8	17	0.3	71*	1
CC(C)CCNC(=O)COc1ccc2c3c(c(=O)oc2c1)CCC3	1.1	-5	0.8	24	0.9
COc1ccccc1NC(=O)C1=C(C)NC2=C(C(=O)CCC2)C1c1ccc2c(c1)OCO2 (stereo not drawn)	0.4	63*	0.5	47	1.4
COc1ccc(N(CC(=O)NC2CCCC2)S(=O)(=O)c2c(C)[nH]c(=O)[nH]c2=O)cc1	0.9	5	0.6	43	1.3
Cc1ccc(NC(=O)c2ccc(OC(=O)c3ccco3)cc2)cc1	0.9	10	1.1	-10	0.8
Cc1ccc(CNC(=O)C2CCCCC2C(=O)O)cc1 (stereo not drawn)	1	4	0.9	8	0.9
COc1ccc(OC)c(C(C(=O)NCc2ccco2)N(C(=O)Cn2nnc3ccccc32)C(C)C)c1 (stereo not drawn)	0.4	62*	0.9	12	1.3
CCCCn1cnc2c(cnn2-c2ccc(F)cc2)c1=O	0.6	43	0.4	56*	0.8
COCc1nnc(NC(=O)CC(c2ccccc2)c2ccccc2)s1	0.9	14	0.8	24	1
O=C(O)c1cccc(Cn2cc(Br)cn2)c1	1	-5	1.1	-8	0.9
OCc1ccccc1OCCOc1ccc(Cl)c2cccnc12	0.6	40	2.1*	-113	1
O=C(O)c1nn(-c2ccc(Cl)cc2)ccc1=O	1.1	-7	1.1	-9	1.2
Cc1cc(C)n2c(SCC(=O)Nc3ccccc3)nnc2n1	0.7	29	1	-5	0.8
O=C1NC(=O)c2cc(NC(=O)C3CCCO3)ccc21 (stereo not drawn)	0.6	37	0.1	86*	0.8
CCOC(=O)c1nnn(-c2nonc2N)c1CN(C)Cc1ccccc1	0.7	33	0.2	83*	0.8
COc1cc(OC)c(C(=O)Nc2ccc(S(=O)(=O)Nc3ncccn3)cc2)cc1OC	1.1	-5	1	3	0.9
Cc1cc(C(=O)OCC(=O)NC(C)(C)C)c2ccccc2n1	1.1	-7	1.4	-45	1.3
CCOC(=O)C1=C(N)OC2=C(C(=O)CCC2)C1c1ccco1 (stereo not drawn)	0.8	19	0.8	16	0.9
C=CCn1c(SCC(=O)Nc2ncc(Cc3ccc(Br)cc3)s2)nnc1-c1ccncc1	0.7	33	1	-1	1.3
Clc1ccc(Cn2cc(/C=N/n3cnnc3)c3ccccc32)c(Cl)c1	0.6	43	0.6	45	1.1
O=C(O)C1C2CCC(C2)C1C(=O)Nc1nc2ccccc2s1 (stereo not drawn)	1	3	0.9	13	0.8
COc1ccc(S(=O)(=O)O/N=C2\CCSc3ccc(C)cc32)cc1	0.4	56*	0.8	15	0.8
Cc1ccc(NC(=O)/C(=C\c2ccc([N+](=O)[O-])cc2)NC(=O)c2ccccc2)cc1	0.9	7	1.1	-5	0.9

Assay outcomes: PubChem, Sanford-Burnham Center for Chemical Genomics
